The whole screen tested about 2,500 compounds, of which about 1,500 (60%) were called active.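 The calls were made as follows: active = duplicate-averaged ratio beyond 3 SD from buffer wells, up or down, though filed actives are nearly all decreases; inactive = the rest.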 The set was probably picked from earlier hits. A selection follows.
Experiment: membrane potential response in parental HEK293 cells, counter-screen for CHT activator project, cell-based, membrane potential dye (AID 623908)
Conditions: parental HEK293, membrane potential dye fluorescence (FDSS); at 10 µM; measured after EC20 choline addition

| SMILES | ratio readout change |
| --- | --- |
| CCCCCCCCCCOC(=O)Cn1c(COc2ccc(C)cc2)[n+](C)c2ccccc21 | -48.3 (active) |
| CCN(CC)CCCNC(=O)c1cn(C)c2ccc(S(=O)(=O)N(C)C3CCCCC3)cc2c1=O | -36.4 (active) |
| Cc1nc2c(-c3ccccc3)c(C)[nH]n2c(=O)c1Cl | inactive |
| CCCCCCCCCCOC(=O)Cn1c(COc2cccc(OC)c2)[n+](C)c2ccccc21 | -43.3 (active) |
| N=c1c2c3c(sc2ncn1CCCN1CCOCC1)CCCCC3 | -59.9 (active) |
| CN1CCN(c2cc3c(cc2F)c(=O)c(C(=O)O)cn3CCF)CC1 | -29.7 (active) |
| CC1=CC(C)(C)N(C(=O)CSc2nnc(-c3ccccc3)o2)c2ccc(C)cc21 | inactive |
| COc1ccc(Nc2nnc(C)c3ccccc23)cc1 | -50.6 (active) |
| CN1CCc2c(sc3c2c(NCc2ccco2)nc2nnnn23)C1 | -34.6 (active) |
| O=C(NCCC1=CCCCC1)C1CCN(Cc2cnn(-c3ccccc3)c2-n2cccc2)CC1 | inactive |
| Cn1c(=O)n(Cc2ccco2)c(=N)c2c3c(sc21)CCCC3 | -31.5 (active) |
| COc1cc2c(cc1OC)C(c1cccc([N+](=O)[O-])c1)=NCC2 | -64.5 (active) |
| N#Cc1ccc(/C=C2\CCn3c2nc2cc(C(=O)O)ccc2c3=O)cc1 | -55.3 (active) |
| Cn1c(=O)n(C)c2cc(C(=O)Nc3ccc4c(c3)OCO4)ccc21 | -33.9 (active) |
| N#C/C(=C\c1ccc(-c2cccc([N+](=O)[O-])c2)o1)C(=O)NCCN1CCOCC1 | -21.1 (active) |
| CN1CCN(c2nc(Nc3ccc(O)cc3)nc3ccccc23)CC1 | -71.3 (active) |
| CC(=O)N1CC[n+]2c(-c3ccc([N+](=O)[O-])cc3)csc21 | -25.4 (active) |
| CCN(CC)CCC(c1cc(OC)c(OC)c(OC)c1)c1c(OC)cc(OC)c2c(-c3ccccc3)cc(=O)oc12 (stereo not given) | -25.5 (active) |
| CCCCn1c(N)c(N(CCC(C)C)C(=O)c2ccc(COc3ccccc3)o2)c(=O)[nH]c1=O | inactive |
| O=C(COC(=O)C1CCN(S(=O)(=O)c2ccc3c(c2)OCCO3)CC1)Nc1ccccc1OC(F)F | inactive |
| Cc1nnc(-c2ccc(Oc3ccc(C)c(C)c3)c([N+](=O)[O-])c2)o1 | inactive |
| Nc1scc[n+]1Cc1cccc2cccnc12 | -43.3 (active) |

| SMILES | ratio readout change |
| --- | --- |
| CCn1cc(S(=O)(=O)c2cccc(C)c2)c(=O)c2cc(F)c(N3CCN(C)CC3)cc21 | -55.2 (active) |
| COc1ccc([N+](=O)[O-])cc1N(CC(O)CN(CC(C)C)CC(C)C)S(=O)(=O)c1ccc(C)cc1 (stereo not given) | inactive |
| O=C(Nc1ccncc1)c1ccc(Cl)c([N+](=O)[O-])c1 | -45.8 (active) |
| CCN1CCN(c2ccc([N+](=O)[O-])cc2C(=O)c2ccc(Cl)cc2)CC1 | inactive |
| Cc1cc(NC(=O)c2cnn3cccnc23)n(-c2ccccc2)n1 | -40.8 (active) |
| Cc1c(C)c2c(OCC(=O)N[C@@H](C(=O)O)c3ccccc3)cc3c(c2oc1=O)CCC(C)(C)O3 | inactive |
| CC(C)(C)Nc1nc(-c2ccccn2)nc2ccccc12 | -76.9 (active) |
| Cn1c(=O)[nH]c(=O)c2c1nc(N1CCN(CCO)CC1)n2CCSc1nc2ccccc2s1 | -48.2 (active) |
| CC(Sc1nc2ccccc2c(=O)n1Cc1ccco1)C(=O)c1ccccc1 (stereo not given) | inactive |
| Clc1ccc(C[n+]2cc(-c3ccc(Cl)cc3)n3c2CCC3)cc1 | -46 (active) |
| O=[N+]([O-])c1ccc(N2CCNCC2)cc1NCc1cccnc1 | -59.8 (active) |
| COc1ccc(Cn2c(-c3ccc(Cl)cc3)c[n+]3ccccc23)cc1 | -66.1 (active) |
| CCCCN(CCCC)CC(O)Cn1c2ccccc2c(=O)c2ccccc21 (stereo not given) | -21.9 (active) |
| O=C(c1ccccc1F)N(Cc1ccccc1)Cc1ccccc1 | inactive |
| COc1ccc(CC2c3cc(OC)c(OC)cc3CC[N+]2(C)CCC(=O)OCCCCCOC(=O)CC[N+]2(C)CCc3cc(OC)c(OC)cc3C2Cc2ccc(OC)c(OC)c2)cc1OC (stereo not given) | -31.4 (active) |
| C[C@]1(C(=O)NCCc2c[nH]c3ccccc23)C=C[C@@H](Cc2ccccc2)N1C(=O)c1ccccc1 | inactive |
| O=C(Nc1ccccc1N1CCN(c2ccccc2)CC1)c1cccc(F)c1 | inactive |
| COc1cccc(C(=O)NC(=O)Nc2nc(C)cc(C(F)(F)F)n2)c1 | -43.4 (active) |
| Cc1ccc2c(c1)N(CC(=O)N(Cc1ccccn1)Cc1ccco1)C(=O)C(C(C)C)O2 (stereo not given) | inactive |
| Cc1ccc(-n2c(C)cc(/C=N\NC(=O)CC(=O)NC(C)C)c2C)cc1 | inactive |
| Cc1nc(N=C(N)N)nc2c(C)cccc12 | -65.7 (active) |
| Cc1cc(=O)oc2c(C)c(OC(C)C(=O)NC3CCN(Cc4ccccc4)CC3)ccc12 (stereo not given) | -52.2 (active) |

| SMILES | ratio readout change |
| --- | --- |
| CCN1/C(=C/c2ccc3ccc(C)cc3[n+]2CC)Sc2ccccc21 | inactive |
| Cc1ccccc1C(=O)NCC(c1ccco1)N1CCc2ccccc21 (stereo not given) | inactive |
| Cc1ccc(C(=O)c2ccc(N3CCN(C)CC3)c([N+](=O)[O-])c2)cc1 | inactive |
| Cc1nc2ccccc2c2oc(C(=O)NCCCN3CCC(C)CC3)cc12 | -28.4 (active) |
| COc1cc2c(cc1OC)C(Nc1ccc(S(N)(=O)=O)cc1)=NC(C)(C)C2 | -78.3 (active) |
| COC(=O)c1ccc(C(NC(=O)OCc2ccccc2)/C(C)=C/[C@@H](C)C(=O)NCc2ccc(OC)c(OC)c2)cc1 (stereo not given in full) | inactive |
| COc1ccc(C(O)(C2CCCCC2)C(CN2CCCC2)c2ccccc2)cc1 (stereo not given) | inactive |
| Cc1nnc(C)c2c(C)n(N)c(C)c12 | -51.8 (active) |
| CCN1CCCC1CNC(=O)c1cc2c(=O)n(C)c3ccccc3c2n1C (stereo not given) | -28 (active) |
| COc1ccccc1NC(=O)CSc1nnc(-c2ccoc2C)n1CCc1ccccc1 | inactive |
| O=C(C1=C(O)C(=O)N(Cc2ccccc2)C1c1ccco1)c1ccco1 (stereo not given) | inactive |
| COc1ccc2c(c1)cc1n2CCN=C1NN | -53.2 (active) |
| Cc1ccc(-n2c(SCC(=O)N3c4ccccc4Sc4ccccc43)nnc2-c2ccncc2)cc1 | inactive |
| CCOC(=O)c1cn(CC)c2cc(F)c(F)cc2c1=O | -63.5 (active) |
| COc1ccc2nc(/N=C(\N)NC(=O)Nc3ccccc3)nc(C)c2c1 | -41.4 (active) |
| Cc1cccn2c(=O)c3cc(C#N)c(=O)n(CCCN4CCOCC4)c3nc12 | -48.2 (active) |
| CN(C)c1cc[n+](Cc2ccccc2)cc1 | -40.2 (active) |
| Cc1cc(=O)oc2cc(OCCC[n+]3ccccc3)ccc12 | -59.3 (active) |
| O=C(CCC1CCN(C(=O)c2cccc(Cl)c2F)CC1)Nc1ccccc1 | inactive |
| Nc1ccccc1SCc1cc([N+](=O)[O-])cc2c1OCOC2 | inactive |
| Cc1ccc(C(=O)C[n+]2cc(-c3ccccc3)n3c2CCCCC3)cc1 | inactive |

Source: PubChem BioAssay AID623908 (Johns Hopkins Ion Channel Center, 2012)
